The source of these data is PubChem BioAssay (NCATS).

Structures are written as SMILES. Records with an inconclusive call do not appear. Active and inactive are the calls of the source. Unless noted, calls come from the whole dose curve; as a rule, active = well fitted curve in the direction sought with a large enough effect; inconclusive = small, poorly fitted or top-dose-only effect, or another doubt; inactive = no such curve, though single readings can be large; an effect the other way counts as inactive or inconclusive.

Assay [1] has as its target Catechol O-methyltransferase (Homo sapiens) (UniProt P21964). Briefly: Confirmatory Screen for Target Class Profiling of Small Molecule Inhibitors of Methyltransferases (AID 1745852; calls by dose curve; note: potency is the fitted concentration of half-maximal effect; for activity change, negative = inhibition: % is set by controls: 0 for no effect and ±100 for the full control effect). As to conditions: MTase-Glo luminescence, SAH detection, recombinant enzyme; measured here: COMT max response; stronger effect = lower value.
For assay [2], the target named is Guanidinoacetate N-methyltransferase (Homo sapiens) (UniProt Q14353). The description is as above. As to conditions: MTase-Glo luminescence, SAH detection, recombinant enzyme; activity change, negative = inhibition: at 57.3 µM (top of the series) unless noted; series mostly up to 57.3 µM.
The target of assay [3] is Nicotinamide N-methyltransferase (Homo sapiens) (UniProt P40261). The description is as above. As to conditions: MTase-Glo luminescence, SAH detection, recombinant enzyme; measured here: NNMT max response; stronger effect = lower value.
Chain of Nicotinamide N-methyltransferase (Homo sapiens) (P40261 whole entry, looked up): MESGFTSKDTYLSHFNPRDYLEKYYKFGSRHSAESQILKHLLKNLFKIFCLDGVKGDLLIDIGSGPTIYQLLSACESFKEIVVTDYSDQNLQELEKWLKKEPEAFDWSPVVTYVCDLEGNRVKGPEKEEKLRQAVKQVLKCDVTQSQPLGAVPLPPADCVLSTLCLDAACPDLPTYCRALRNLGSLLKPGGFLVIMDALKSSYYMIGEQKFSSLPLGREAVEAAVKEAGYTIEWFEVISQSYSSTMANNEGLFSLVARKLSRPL
Assay [4] deals with Phenylethanolamine N-methyltransferase (Homo sapiens) (UniProt P11086). The assay is described as above. As to conditions: MTase-Glo luminescence, SAH detection, recombinant enzyme; measured here: PNMT max response; stronger effect = lower value.
Chain of Phenylethanolamine N-methyltransferase (Homo sapiens) (P11086 whole entry, looked up): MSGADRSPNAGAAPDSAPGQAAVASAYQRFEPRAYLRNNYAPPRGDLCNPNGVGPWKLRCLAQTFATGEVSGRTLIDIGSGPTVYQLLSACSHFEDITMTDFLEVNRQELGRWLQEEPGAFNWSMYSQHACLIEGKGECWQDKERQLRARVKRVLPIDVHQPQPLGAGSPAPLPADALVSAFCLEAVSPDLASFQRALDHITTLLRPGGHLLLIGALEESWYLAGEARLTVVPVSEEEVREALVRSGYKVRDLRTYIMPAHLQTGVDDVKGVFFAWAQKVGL
Assay [5] can be described thus: Counterscreen for APE1 Inhibitors: Fluorescent Dye Displacement Validation Assay (AID 1707).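 Note: plate controls were ThO with dsDNA and no compound for no effect and ThO without dsDNA for full effect.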 As to conditions: fluorescent dye displacement from DNA; series mostly up to 57.1 µM. In outline:
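Compounds are scored by their ability to displace Thiazole Orange (250 nM) from a 50 nM TAMRA-tagged duplex bearing a tetrahydrofuran abasic site. Buffer is 50 mM Tris-HCl pH7.5, 50mM NaCl, 2 mM MgCl2, 0.01% Tween-20.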
(The purpose of a counterscreen is to sort out artefacts and off-target activity.)

Assay [6] can be described thus: qHTS for differential inhibitors of proliferation of Plasmodium falciparum line Dd2 (AID 1882). Note: potency is the fitted concentration of half-maximal effect; nearly all actives have a fitted effect of over 65% in size. As to conditions: Potency: Plasmodium falciparum Dd2 proliferation inhibition; series mostly up to 28.7 µM. Summed up: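 SYBR Green I DNA fluorescence read-out, ex 485/em 535 nm. Signals were normalized to 0.29 uM artemisinin and DMSO wells, then corrected using vehicle-only plates flanking each stack. Parasite growth ran 72 h in erythrocytes before lysis.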
On the technique in general: Quantitative high-throughput screening tests each substance at several concentrations.

For assay [7], the target named is Ferritin light chain (Equus caballus) (UniProt P02791). Briefly: qHTS Validation Assay for Identification of Novel General Anesthetics (AID 2323). Note: % is set by controls: 0 for no effect and ±100 for the full control effect. As to conditions: horse apoferritin, anesthetic-site fluorescent probe displacement; series mostly up to 76.9 µM. In outline: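 Normalized fluorescence response, scaled between free 1-AMA and 1-AMA/apoferritin complex, fitted to a four-parameter Hill equation for concentration-effect values. Binding mix: 10 uM horse-spleen apoferritin, 50% saturated 1-AMA in PBS; read 380/535 nm after 10 min.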
Chain of Ferritin light chain (Equus caballus) (P02791 2-175 limits assumed): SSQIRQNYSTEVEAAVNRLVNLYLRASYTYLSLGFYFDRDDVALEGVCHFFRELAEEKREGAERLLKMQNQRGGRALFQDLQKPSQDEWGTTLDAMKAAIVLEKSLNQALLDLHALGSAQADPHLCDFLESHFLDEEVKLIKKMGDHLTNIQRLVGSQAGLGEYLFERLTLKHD

Assay [8] deals with ATP-dependent DNA helicase Q1 (Homo sapiens) (UniProt P46063). Briefly: qHTS Validation Assay for Inhibitors of RecQ-Like Dna Helicase 1 (RECQ1) (AID 2353).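 Note: plate controls were DMSO vehicle for no effect and enzyme-free control for full effect.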 As to conditions: recombinant RECQ1 helicase DNA unwinding assay; series mostly up to 25.6 µM. In outline:
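50 nM RECQ1T1 preincubated 15 min with compound in Tris pH 8.0 buffer with MgCl2, DTT, Tween-20 and 2.5 ug/ml poly(dI-dC); started with 200 nM TAMRA/BHQ-2 forked duplex and 2 mM ATP. Unwinding read as fluorescence (525/598 nm), two reads 2 h apart.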

Assay [9] deals with RecQ-like DNA helicase BLM (Homo sapiens) (UniProt P54132). Briefly: qHTS Validation Assay for Inhibitors of Bloom's syndrome helicase (BLM) (AID 2364).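 Note: plate controls were DMSO vehicle for no effect and enzyme-free control for full effect.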 As to conditions: BLM helicase DNA unwinding, fluorescence, in vitro; series mostly up to 57.1 µM. In outline: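 50 nM BLM preincubated 15 min at room temperature with compound in pH 8.0 Tris buffer containing 2.5 ug/ml poly(dI-dC); started with 200 nM TAMRA/BHQ-2 forked duplex and 2 mM ATP (final). Unwinding read as TAMRA fluorescence increase, two reads 2 h apart.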
Chain of RecQ-like DNA helicase BLM (Homo sapiens) (P54132 whole entry, looked up): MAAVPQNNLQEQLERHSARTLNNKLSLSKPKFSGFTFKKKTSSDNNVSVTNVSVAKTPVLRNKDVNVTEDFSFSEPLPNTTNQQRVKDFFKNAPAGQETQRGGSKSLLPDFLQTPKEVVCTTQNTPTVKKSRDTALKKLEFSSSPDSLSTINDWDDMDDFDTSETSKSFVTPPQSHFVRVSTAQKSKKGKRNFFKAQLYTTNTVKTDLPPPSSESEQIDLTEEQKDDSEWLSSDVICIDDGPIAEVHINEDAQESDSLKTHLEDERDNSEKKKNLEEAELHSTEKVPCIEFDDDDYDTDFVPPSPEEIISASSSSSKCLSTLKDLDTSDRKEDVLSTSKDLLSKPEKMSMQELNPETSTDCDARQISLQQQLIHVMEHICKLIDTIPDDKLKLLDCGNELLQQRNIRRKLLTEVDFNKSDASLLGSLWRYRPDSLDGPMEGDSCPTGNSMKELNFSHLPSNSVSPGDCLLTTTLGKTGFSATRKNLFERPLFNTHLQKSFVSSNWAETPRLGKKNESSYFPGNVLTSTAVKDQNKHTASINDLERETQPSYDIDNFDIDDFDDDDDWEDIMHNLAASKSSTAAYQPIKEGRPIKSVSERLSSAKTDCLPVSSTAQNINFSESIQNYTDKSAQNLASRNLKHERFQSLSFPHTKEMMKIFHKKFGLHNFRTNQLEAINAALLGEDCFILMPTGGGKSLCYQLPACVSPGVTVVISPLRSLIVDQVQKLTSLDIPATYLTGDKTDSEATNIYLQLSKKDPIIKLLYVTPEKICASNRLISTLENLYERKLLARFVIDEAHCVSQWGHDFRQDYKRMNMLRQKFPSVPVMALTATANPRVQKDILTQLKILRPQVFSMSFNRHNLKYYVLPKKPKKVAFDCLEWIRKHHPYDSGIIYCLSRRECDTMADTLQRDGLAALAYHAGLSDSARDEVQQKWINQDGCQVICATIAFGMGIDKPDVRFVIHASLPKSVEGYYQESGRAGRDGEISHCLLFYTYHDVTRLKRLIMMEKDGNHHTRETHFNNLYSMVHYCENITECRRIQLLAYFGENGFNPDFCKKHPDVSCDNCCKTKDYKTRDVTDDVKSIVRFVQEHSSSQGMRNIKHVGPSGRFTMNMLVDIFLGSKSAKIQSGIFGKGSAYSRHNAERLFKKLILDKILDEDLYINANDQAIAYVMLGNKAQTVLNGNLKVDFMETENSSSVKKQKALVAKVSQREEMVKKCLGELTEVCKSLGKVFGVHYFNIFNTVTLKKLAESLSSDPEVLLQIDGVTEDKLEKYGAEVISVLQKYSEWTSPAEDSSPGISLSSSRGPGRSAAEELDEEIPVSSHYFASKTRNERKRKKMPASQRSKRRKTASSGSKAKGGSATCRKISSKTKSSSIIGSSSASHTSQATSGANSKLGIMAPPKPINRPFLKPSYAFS

Assay [10] is described as follows: Validation screen for small molecules that induce DNA re-replication in MCF 10A normal breast cells (AID 463097). Note: 0% is about no effect; nearly all actives have a fitted effect of over 60% in size. As to conditions: MCF 10A cells, DNA re-replication phenotype imaging; series mostly up to 46.1 µM. Summed up:
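Following 48 hr compound incubation (37 C, 5% CO2), MCF 10A cells receive Hoechst for 40 min at 37 C. Nuclei are then scanned (excitation 405 nm, emission 500-530 nm) for total fluorescence intensity.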

Assay [11] is described as follows: Quantitative high throughput screen for delayed death inhibitors of the malarial parasite plastid, 96 hour incubation (AID 488745). Note: potency is the fitted concentration of half-maximal effect; nearly all actives have a fitted effect of over 70% in size. As to conditions: Plasmodium falciparum growth; series mostly up to 28.7 µM. In outline: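 P. falciparum carrying an integrated firefly luciferase reporter, grown in erythrocytes (2% hematocrit, 0.1% parasitemia final) in RPMI 1640/0.5% Albumax, was exposed to compound for 96 h (two generations) at 37 C, 5% CO2. Luminescence decrease indicated growth inhibition.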

The nature of assay [12]: Quantitative high throughput screen for delayed death inhibitors of the malarial parasite plastid, 48 hour incubation (AID 488752). Note: potency is the fitted concentration of half-maximal effect; nearly all actives have a fitted effect of over 65% in size. As to conditions: Plasmodium falciparum growth; series mostly up to 28.7 µM. In outline:
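Erythrocytes infected with P. falciparum carrying an integrated firefly luciferase reporter (2% hematocrit, 0.1% parasitemia final) were exposed to compounds in RPMI 1640/0.5% Albumax for 48 h at 37 C, 5% CO2. Growth inhibition was scored as reduced luminescence.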

Assay [13] in a line: Validation screen for small molecules that induce DNA re-replication in SW480 colon adenocarcinoma cells (AID 504364). Note: 0% is about no effect. As to conditions: DNA re-replication phenotype (high-content imaging); series mostly up to 46.1 µM. In outline:
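SW480 cells seeded at 250 per well were exposed to compound or DMSO for 48 hr at 37 C, 5% CO2, then stained with Hoechst for 40 min. DNA content per nucleus was imaged (405 nm ex, 500-530 nm em).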

Chain of Catechol O-methyltransferase (Homo sapiens) (P21964 whole entry, looked up): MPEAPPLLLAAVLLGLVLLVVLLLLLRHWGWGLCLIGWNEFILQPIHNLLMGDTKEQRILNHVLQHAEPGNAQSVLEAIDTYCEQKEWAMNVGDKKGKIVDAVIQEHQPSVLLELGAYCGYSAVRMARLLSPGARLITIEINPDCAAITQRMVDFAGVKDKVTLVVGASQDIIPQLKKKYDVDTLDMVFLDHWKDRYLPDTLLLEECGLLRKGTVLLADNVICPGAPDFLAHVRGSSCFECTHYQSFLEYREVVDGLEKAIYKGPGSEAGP
Chain of ATP-dependent DNA helicase Q1 (Homo sapiens) (P46063 whole entry, looked up): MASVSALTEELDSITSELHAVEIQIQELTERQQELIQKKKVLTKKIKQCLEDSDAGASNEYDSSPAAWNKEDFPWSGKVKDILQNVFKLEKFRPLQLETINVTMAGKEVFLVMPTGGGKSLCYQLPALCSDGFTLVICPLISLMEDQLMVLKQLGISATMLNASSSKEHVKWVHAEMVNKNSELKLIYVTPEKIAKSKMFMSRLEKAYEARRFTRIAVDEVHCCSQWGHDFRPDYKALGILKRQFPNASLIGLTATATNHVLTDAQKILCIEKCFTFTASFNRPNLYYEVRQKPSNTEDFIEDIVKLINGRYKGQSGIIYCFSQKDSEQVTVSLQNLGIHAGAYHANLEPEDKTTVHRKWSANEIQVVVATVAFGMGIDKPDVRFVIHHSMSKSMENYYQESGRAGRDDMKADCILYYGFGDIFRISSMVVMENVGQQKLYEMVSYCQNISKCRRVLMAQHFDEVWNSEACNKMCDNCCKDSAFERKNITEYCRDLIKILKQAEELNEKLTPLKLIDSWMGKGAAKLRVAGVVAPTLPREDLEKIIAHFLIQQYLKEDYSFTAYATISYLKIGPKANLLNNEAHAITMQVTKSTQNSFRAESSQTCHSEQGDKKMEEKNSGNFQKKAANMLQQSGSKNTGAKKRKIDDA

`CCCC1c2cccn2CCN1C(=O)Nc1ccc(Br)cc1F` (stereo not drawn): the figures for the activity in assay [1], in [3] and in assay [4] were -8.21%, -17% and -10.2%, respectively. Besides, the activity change, negative = inhibition in [2] is -4.98%.
Regarding `COc1cncc(Nc2ncc(-c3ccccc3OC)c3c2OCC3)c1`, the activity in assay [1] is 0.728%; in assay [3] it was -19.7%; in assay [4] it was 0.675%. The activity change, negative = inhibition in assay [2] amounted to 2.22% [at 85.7 µM].
Regarding `CCC1CCCCN1CCCNC(=O)Cn1ccc2cc(S(=O)(=O)N3CCCCC3)ccc21` (stereo not drawn), the activity in assay [1] is 1.17%; in assay [3], -2.34%; in assay [4] it was -1.74%. The activity change, negative = inhibition in assay [2] turned out to be 0%.
For `CC(NC(=O)c1ccc2c(=O)nc3c(-c4cccc(F)c4)n[nH]n3c2c1)c1ccc(F)cc1` (stereo not drawn), the activity in assay [1] was -18.4%; in assay [3], -28.4%; in [4], -25.5%. In assay [2], the Potency was 13600 nM (active).
Consider `C=C[C@@H]1CN2CC[C@@H]1C[C@@H]2[C@H](O)c1ccnc2ccc(OC)cc12`, for which the outcome in assay [5], in assay [7] and in [8] was “inactive” in each case. For the same compound, the Potency in assay [6] is 126 nM (active); in assay [11], 16.5 nM (active); in assay [12], 26.2 nM (active). In addition, the Potency result in assay [9], in [10] and in [13] was “inactive” each time.
As to `CC(C)CCn1c(=O)c2ccccc2n2c(CCC(=O)N3CCN(c4cccc(Cl)c4)CC3)nnc12`, the activity is 1.55% in assay [1], -55.2% in assay [3] and -8.01% in assay [4]. Further, in [2], the activity change, negative = inhibition was determined as 1.8%.
On to `CC1CCN(CCCNC(=O)CCc2nnc3n(Cc4ccc(Cl)cc4)c(=O)c4ccccc4n23)CC1`, for which the values for the activity in assay [1], in [3] and in assay [4] were -7.96%, -19% and -5.13%, respectively. The activity change, negative = inhibition in [2] is -1.55%.
